From PubChem BioAssay (NCI)
The panel holds about 79,000 compounds, 15% with a hit somewhere; the sample as a whole holds those more often. Active and inactive are the calls of the source. Cut-off read from the data, not from the text of the source: active = growth inhibition above about 70%; inactive = the rest.

Assays:
[1] = NCI Yeast Anticancer Drug Screen. Data for the rad50 strain (AID 155);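 note: 0% = growth of vehicle-only cultures of the same strain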; conditions: S. cerevisiae rad50 strain growth inhibition; at 50.0 µM; stronger effect = higher value
Procedure, shortened: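 Yeast carrying a defined DNA repair defect were exposed to test compounds, and growth was compared with vehicle-treated controls to give percent inhibition.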

[2] = NCI Yeast Anticancer Drug Screen. Data for the mec2-1 strain (AID 157); conditions: S. cerevisiae mec2-1 strain, at 50.0 µM, stronger effect = higher value
Procedure, shortened: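 Each compound was tested on mec2-1 yeast, a strain altered in DNA damage repair or cell cycle control. Growth inhibition is reported relative to vehicle.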

[3] = NCI Yeast Anticancer Drug Screen. Data for the sgs1 mgt1 strain (AID 161);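 note: 0% = growth of cultures given vehicle only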; conditions: S. cerevisiae sgs1 mgt1 strain, at 50.0 µM, stronger effect = higher value
Procedure, shortened: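 Genetically altered yeast, compound exposure, growth inhibition relative to vehicle.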

[4] = NCI Yeast Anticancer Drug Screen. Data for the cln2 rad14 strain (AID 165);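 note: 0% = growth equal to vehicle treated cultures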; conditions: S. cerevisiae cln2 rad14 strain, at 50.0 µM, stronger effect = higher value
Procedure, shortened: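 Test compounds were added to cln2 rad14 yeast cultures; inhibition of growth was then determined by comparison with vehicle treatment.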

[5] = NCI Yeast Anticancer Drug Screen. Data for the bub3 strain (AID 167); conditions: S. cerevisiae bub3 mutant strain, at 50.0 µM, stronger effect = higher value
Procedure, shortened: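 Compounds were applied to a genetically altered yeast strain carrying a cell-cycle control defect. Growth inhibition was scored against vehicle-treated controls.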

[6] = NCI Yeast Anticancer Drug Screen. Data for the mlh1 rad18 strain (AID 175); conditions: S. cerevisiae mlh1 rad18 strain growth inhibition; at 50.0 µM; stronger effect = higher value
Procedure, shortened: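 Inhibition values reflect reduced growth of mutant yeast versus vehicle-treated controls following compound exposure; the mutations affect DNA damage repair.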

Measured: growth inhibition

CC1(CBr)COC(c2ccccc2)(C2CCCCC2)OC1 (stereo unspecified)
inactive: [1] -1.9% | [2] -14.8% | [3] -5.55% | [4] -1.9% | [5] -13.7% | [6] 23.7%

CC(=O)Nc1ccc(S(=O)(=O)NC2(C)C(=O)N(C)C(=O)N(C)C2=O)cc1
inactive: [1] 32.2% | [2] 15.2% | [3] 14.2% | [4] 17.5% | [5] 3.15% | [6] 27.7%

N#Cc1ccc(NN=NCCCCCl)cc1
inactive: [1] 8.85% | [2] -8.3% | [3] 14.8% | [4] 3.05% | [5] -6.7% | [6] 2.6%

COC(=O)N1C(c2ccccc2)C=CC(c2ccccc2)N1C(=O)OC (stereo unspecified)
inactive: [1] 12.7% | [2] 11.2% | [3] 10.2% | [4] 4.3% | [5] 17% | [6] 18.2%

OCCN(CCO)c1ccc(-n2cnc3c(=S)nc[nH]c32)cc1
inactive: [1] -3.1% | [2] -3% | [3] 5.55% | [4] -43.8% | [5] 8.35% | [6] -4.15%

CC12NN=NC1C(=O)NC2=O (stereo unspecified)
inactive: [1] 0.85% | [2] -0.75% | [3] 20.6% | [4] 12% | [5] -3.1% | [6] -5.05%

Clc1ccc(CSc2nnc(SCc3ccc(Cl)c(Cl)c3)c3[nH]cnc23)cc1Cl
inactive: [1] 36.5% | [2] 6.15% | [3] 47.4% | [4] 30.6% | [5] 22.9% | [6] 3.1%

NC(=S)NNC(=O)c1cccs1
inactive: [1] -9.9% | [2] -10.2% | [3] 22.6% | [4] 3.35% | [5] 7.05% | [6] 9.75%

COc1c2cc3c(cc2nc2occc12)OCO3
inactive: [1] 1.1% | [2] -5.35% | [3] -9.3% | [4] 2.6% | [5] -11.2% | [6] 5.55%

CN=NNc1ccccc1
inactive: [1] -1.4% | [2] 6.75% | [3] -6.45% | [4] -29.2% | [5] 14.8% | [6] -6.4%

COc1cc2c(c(OC)c1OC)-c1ccc(OC)c(=O)cc1C(NC(=O)CCCCCNc1ccc(N=[N+]=[N-])cc1[N+](=O)[O-])CC2 (stereo unspecified)
inactive: [3] 45% | [4] 36% | [5] 12.8%
active: [1] 88.5% | [2] 84.4% | [6] 84.3%

C=C1C2C[C@@H]3OC4CC5O[C@]6(CC5OC4C(C)C3OC(=O)CC3CC[C@@H]4OC5C7OC8C[C@](CCC9CC(=C)[C@H](CCC(C[C@H]1C)O2)O9)(OC7C4O3)O[C@@H]85)C[C@@H]1O[C@@]2(CC(C)[C@@H]3OC(CC(=O)CCO)C(O)C[C@@H]3O2)CC(C)[C@@H]1O6 (stereo partly specified)
active: [1] 84.5% | [2] 88.5% | [3] 88.6% | [4] 84.5% | [5] 87.5% | [6] 87.3%

CCCCN(CCCC)CC(=O)NC(N)=O
inactive: [1] 4.6% | [2] 0.9% | [3] -6.95% | [4] -2.8% | [5] 10.3% | [6] -6.8%

CCOC(=O)CCCCCSc1n[nH]c(=O)[nH]c1=O
inactive: [1] -7.5% | [2] -11% | [3] -21.9% | [4] 5.75% | [5] 6.15% | [6] -4.2%

COc1cc2c(cc1Oc1c(O)c(OC)cc3c1C(C)N(C)CC3)C(C)N(C)CC2 (stereo unspecified)
inactive: [1] 37.5% | [2] -8.1% | [3] 2.4% | [4] 0.8% | [5] 2.5% | [6] 14.9%

O/N=C/c1ncccc1C1OCCO1
inactive: [1] 9.45% | [2] -0.55% | [3] -2.35% | [4] 9.8% | [5] -6.7% | [6] 14.7%

[S-]c1n[n+](-c2ccccc2)c(-c2ccc(Cl)cc2)s1
inactive: [1] -2.05% | [2] 5.8% | [3] 7.75% | [4] -3.65% | [5] -4.85% | [6] 0.45%

Cc1cccc(C=NC23CC4CC(CC(C4)C2)C3)c1
inactive: [1] -30.4% | [2] -40.5% | [3] -40.5% | [4] -30.7% | [5] -44.9% | [6] -43.3%

CC(C)(C)OC(=O)NC(Cc1ccccc1)C(=O)OCN1C(=O)C2C3C=CC(C2C1=O)C1C2C(=O)N(COC(=O)C(Cc4ccccc4)NC(=O)OC(C)(C)C)C(=O)C2C31 (stereo unspecified)
inactive: [1] 26.8% | [2] -4.1% | [3] -0.5% | [4] -6.55% | [5] 8.25% | [6] 20.4%

Cc1ccc(C(C(=O)O)c2ccc(C)cc2)cc1
inactive: [1] 45.5% | [2] 2.25% | [3] 44.9% | [4] 27.4% | [5] 22.1% | [6] 29.2%

CSC1=NC=C(C#N)C2=NC(c3ccccc3)NN12 (stereo unspecified)
inactive: [1] -0.3% | [2] -5.55% | [3] -6.6% | [4] -14.2% | [5] 2.8% | [6] 7%

CC(=O)CC(C)=Nc1ccc([N+](=O)[O-])cc1
inactive: [1] 1.75% | [2] -3.9% | [3] -6.7% | [4] -34.5% | [5] -16.6% | [6] 2.3%

COC(=O)C1CN(c2ccccc2)CCC1=O (stereo unspecified)
inactive: [1] -28.9% | [2] -31.8% | [3] -0.55% | [4] -35.7% | [5] -10.3% | [6] -12.7%

COc1ccc2c(c1)OCCN(C)OC2c1cccc(Cl)c1 (stereo unspecified)
inactive: [1] -4.55% | [2] -6.45% | [3] -7.15% | [4] -5.15% | [5] 9.4% | [6] 6.7%

CCCCNC(=S)SSSSC(=S)NCCCC
inactive: [1] -8.45% | [2] -14% | [3] -6.05% | [4] -53.5% | [5] 8.7% | [6] -7.55%

C=CCOC(OCC=C)C(C)C
inactive: [1] -0.5% | [2] -12.2% | [3] -13.9% | [4] -3.4% | [5] -23.4% | [6] -3.4%

COc1ccc2cc(OC)ccc2c1
inactive: [1] 4.95% | [2] -14.6% | [3] -1.15% | [4] 22% | [5] 1.5% | [6] 14%

CC1CCC(C(C)C)N(C)CC1 (stereo unspecified)
inactive: [1] -17.2% | [2] -22.6% | [3] -6% | [4] 3.75% | [5] -8.15% | [6] -2.2%

Cc1ncc(CO)c(Cc2ccc(N(C)C)cc2)c1O
inactive: [1] 3.15% | [2] -2.25% | [3] -5.9% | [4] -2.25% | [5] -58.8% | [6] 1.8%

O=S1(=O)OC(c2ccc(O)cc2)(c2ccc(O)cc2)c2ccccc21
inactive: [1] 31.6% | [2] -25.9% | [3] 3.1% | [4] 9% | [5] -11.9% | [6] 18.6%

O=P(O)(O)CCC(O)CO (stereo unspecified)
inactive: [1] -12.5% | [2] 10.3% | [3] -11.6% | [4] -78.2% | [5] 4.6% | [6] -17.5%

Nc1ccc(CCCCc2ccc(Cl)cc2Cl)cc1
active: [1] 98.2% | [2] 98.2% | [3] 98.5% | [4] 98.1% | [5] 98% | [6] 98%

CN1C(c2ccncc2)=NCC12CCCCC2
inactive: [1] 17.2% | [2] 7.35% | [3] 3.6% | [4] 1.05% | [5] 13.2% | [6] -1.5%

BrC12CC3CC(CC(C3)C1)C2
inactive: [1] 21.8% | [2] 13.1% | [3] 9.4% | [4] 11.1% | [5] 9.25% | [6] 12.8%

COc1ccc(Nc2nc(NS(=O)(=O)c3cc(C)c(Cl)cc3S)n[nH]2)cc1
inactive: [1] 23.4% | [2] 27.9% | [3] 3.65% | [4] 24.9% | [5] 16.9% | [6] -4.9%

C1=Cc2nc1c(-c1ccncc1)c1ccc([n-]1)c(-c1ccncc1)c1nc(c(-c3ccncc3)c3ccc([n-]3)c2-c2ccncc2)C=C1.[Zn+2]
inactive: [1] -20.6% | [2] -9.45% | [3] -8.95% | [4] 15.7% | [5] 18.9% | [6] -3.65%

NNC(=O)CNc1cccc(Br)c1
inactive: [1] -16.1% | [2] -24.6% | [3] -6.1% | [4] 16.9% | [5] -32.4% | [6] -11.4%

O=C1/C(=C/c2ccco2)CC/C1=C\c1ccco1
inactive: [1] 23.4% | [2] 15% | [3] 29% | [4] -18.1% | [5] 14.1% | [6] 44.5%

O=[N+]([O-])c1ccc(S(=O)(=O)N/N=C/C=C/c2ccccc2[N+](=O)[O-])cc1
inactive: [1] 5% | [2] -5.65% | [3] 7.35% | [4] -7.55% | [5] 16.4% | [6] 39.1%

CCC(SC)C(=O)c1ccccc1 (stereo unspecified)
inactive: [1] -7.55% | [2] -11.6% | [3] 0.5% | [4] -12.4% | [5] -33.8% | [6] -12.8%

CC(CC[C@@]1(C)C(=O)CCC2O[C@]21C)[C@H]1C[C@@H](c2ccoc2)OC1=O (stereo partly specified)
inactive: [1] 9.05% | [2] -31.8% | [3] -5.4% | [4] -15.8% | [5] -4.8% | [6] -70.9%
